Data taken from PubChem BioAssay AID652039 (The Scripps Research Institute Molecular Screening Center, 2013).
In all, about 370,000 compounds went through this assay and about 3,300 (0.89%) were called active.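 How the source made its calls: active means activation above the mean of all tested compounds plus 3 SD, computed per campaign excluding outliers beyond control limits (cut at about 13% in these data); inactive means the rest.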 For the sample, actives were picked, then their nearest neighbours and some compounds at random.

Target: Kallikrein-7 (Homo sapiens) (UniProt P49862)
Experiment: proKLK7 zymogen activators, primary screen, biochemical, fluorescence intensity (AID 652039)
Settings: purified proKLK7, EDANS-DABCYL substrate fluorescence; at 7 µM; stronger effect = higher value; 100% is mature enzyme control, 0% vehicle

Chain of Kallikrein-7 (Homo sapiens) (P49862 whole entry, looked up): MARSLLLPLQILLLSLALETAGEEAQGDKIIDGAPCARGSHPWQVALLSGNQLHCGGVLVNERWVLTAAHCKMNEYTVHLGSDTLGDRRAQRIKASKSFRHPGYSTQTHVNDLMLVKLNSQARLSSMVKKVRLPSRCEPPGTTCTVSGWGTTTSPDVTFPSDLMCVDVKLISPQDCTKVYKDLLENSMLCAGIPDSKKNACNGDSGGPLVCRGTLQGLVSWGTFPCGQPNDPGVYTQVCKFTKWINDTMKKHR

activation, active:
Cc1c(C)c2c(OCC(=O)N[C@@H](C(=O)O)c3ccccc3)cc3c(c2oc1=O)CCC(C)(C)O3 39.6%
CN(C)Cc1c(O)ccc2c(=O)c(-c3ccccc3Cl)coc12 40.3%
Cc1cc(S(=O)(=O)c2cc3ccc(O)c(C)c3oc2=O)ccc1F 22.6%
O=C(O)c1ccc2c3c(cccc13)C(=O)N(OS(=O)(=O)c1ccccc1)C2=O 105%
Cc1cc(=O)oc2c3c(cc(OCC(=O)N[C@H](C(=O)O)c4ccccc4)c12)OC(C)(C)CC3 47.5%
CN(CCc1ccccn1)S(=O)(=O)c1ccc2c3c(cccc13)C(=O)N2 41.6%
CCc1ccc(-c2cc(C(=O)NCc3ccco3)c3ccccc3n2)s1 41.4%
Cc1c(C)c2c(OCC(=O)NCCCO)cc3c(c2oc1=O)CCC(C)(C)O3 40.1%
CC(=O)N1CCN(C(=O)c2cc(-c3ccc(C)o3)nc3ccccc23)CC1 35.2%
CCn1c(=N)c(C(=O)NCCCOC)cc2c(=O)n3cccc(C)c3nc21 62.3%
NC(N)=Nc1nc(-c2ccccc2)c2cc(Cl)ccc2n1 14.3%
CC1(C)CC(=O)c2cc(OCC(=O)NCC3CCCO3)ccc2O1 (centres undefined) 54.2%

activation, inactive:
COC(=O)[C@]1(C#N)CC(=O)N(CC2CCCCC2)[C@@H]1c1ccccc1 -0.2%
COc1cccc(N(C)C(=O)[C@@H](C)[C@@H](O)c2ccc3ccccc3c2)c1 -0.02%
Cc1cc(C)nc(Nc2n[nH]c(-c3ccccc3N)n2)n1 6.37%
CC(CN1CCOCC1)OC(=O)c1ccc(C(C)(C)C)cc1 (centres undefined) 0.72%
COc1ccc(CCNC(=O)CSc2nc3c([nH]2)c(=O)n(C)c(=O)n3C)cc1 0.4%
O=C(CCCCCN1C(=O)C2C3C=CC(C3)C2C1=O)Nc1ccccc1 (centres undefined) -1.05%
Cc1cc(=O)oc2c1ccc1ccccc12 -3.76%
COCc1c(N)c(C)nc(Cl)c1C#N -1.78%
COc1ccccc1C(=O)NC1CCCCN(C(C)C)C1=O (centres undefined) 0.9%
Cc1cccc(NC(=O)/C=C/c2ccc3c(c2)OCO3)n1 6.43%
COC(=O)C1(C)NC(c2ccccc2OC)C2C(=O)N(c3ccccc3)C(=O)C21 (centres undefined) 0.39%
Cc1ccc(CSc2nnc(SCC(=O)NN=Cc3cc(Br)ccc3F)s2)cc1 -0.39%
O=C(NN1CCOCC1)c1cccc(F)c1 0.32%
CN(C)[C@H]1CCN(c2cccc3c2S(=O)(=O)N2CC[C@H](C2)O3)C1 0.28%
O=C(OC12CCCN(C1)/C(=C/c1cccnc1)C2)C1CCCC1 (centres undefined) 0.01%
O=C(Nc1cccc(Cl)c1)OC1CC2CC1[C@H]1CCCCN1[C@H]2Cc1ccccc1 (some centres undefined) -0.47%
COc1ccc(N2CCN(CCNS(=O)(=O)c3ccc([N+](=O)[O-])cc3)CC2)cc1 -0.14%
COc1ccccc1C(=O)COC(=O)CNS(=O)(=O)c1ccc(NC(C)=O)cc1 0.48%
COc1ccc(C(=O)/C=C/c2ccc(-c3ccccc3)cc2)cc1CSCC(=O)O -2.22%
C=CCN1C(=O)[C@@H](CC(=O)N2CCN(C(=O)c3ccco3)CC2)[C@]2(C(=O)OC)CCCCC=C12 0.64%
CCN(CC)Cc1c(C(=O)N/N=C/c2cccc(OCc3ccc(F)cc3)c2)nnn1-c1nonc1N 0.38%
COC(=O)[C@]12C[C@H](CC(=O)NCc3cccc4ccccc34)C(=O)N(CCc3ccc(OC)c(OC)c3)C1=C[C@H](C1CCCC1)O[C@@H]2C 0.51%
CCCCN1CCN(C(=O)c2ccc3c(c2)NC(=O)C(C)(C)O3)CC1 0.18%
O=C(NC1CCC1)c1ccc(C#Cc2cccc(F)c2)c[n+]1[O-] -0.32%
CN(CC(=O)Nc1ccc(Cl)cc1)CC(=O)Nc1cccc2ccccc12 0.06%
Cc1cc2oc3ccc(NCCC4CCCN4C)cc3c(=O)c2cc1C (centres undefined) 0.31%
CCOC(=O)c1ccc(N2C(=O)CC(N(C)Cc3ccccc3)C2=O)cc1 (centres undefined) 0.66%
Cc1cc(N2CCN(C)CC2)nc2ccc(NC(=S)N3CCOCC3)cc12 7.61%
CCN(CC(=O)Nc1c(F)cccc1F)C(=O)c1cnc(C)cn1 -0.38%
Cc1ccc(NC(=O)Cc2cccc(F)c2)c(S(=O)(=O)N2CCOCC2)c1 -0.14%
CCOC(=O)c1cc(-c2ccc(Cl)s2)nc2c1c(C)nn2C -3.83%
COc1ccccc1C(=O)Nc1cccc(C(=O)N2CCOCC2)c1 0.2%
COc1ccnc(NC(=S)N2CCN(c3ncc(C(F)(F)F)cc3Cl)CC2)c1 0.32%
CC(=O)Nc1cc(-c2ccccc2F)cn2c(-c3cccc(C(F)(F)F)c3)cnc12 -0.51%
CC(=O)Nc1ccc(NC(=O)c2ccc3c(c2)C(=O)N(c2ccccc2C)C3=O)cc1 -0.23%
COc1ccc(Cn2cc(CN3[C@@H](CC(C)C)COc4cc(Br)ccc4S3(=O)=O)nn2)cc1 0.02%
COc1ccc(-c2cc(C(F)(F)F)nc(SCCC(=O)NCc3ccco3)n2)cc1 -0.49%
CCCCOCCCNC(=O)C[C@H]1C[C@@]2(C(=O)OC)C(=C[C@H](COCc3ccccc3)O[C@@H]2C)N(Cc2cccc3ccccc23)C1=O -0.35%
COc1ccc(CCNC(=O)c2cc3sccc3n2C)cc1OC -0.31%
CCOC(=O)C(=O)N(Cc1ccccc1)c1ccccc1C(=O)Nc1cc(OC)ccc1OC 0.42%
COc1ccc(N2CCN(C(=O)Cn3cnc4sc(C)c(S(=O)(=O)N5CCOCC5)c4c3=O)CC2)cc1 -0.12%
Cc1cc(NC(=O)CCN2CCN(Cc3ccccc3)CC2)ccc1Br 0.91%
CCCCNC(=O)C[C@H]1C(=O)N(Cc2ccc(OC)cc2)C2=CCCC[C@@]21C(=O)OCC -0.1%
CCOC(=O)[C@]12CCCCC/C=C\1N(Cc1ccc(OC)cc1)C(=O)[C@H]2CC(=O)NCCCN1CCCC1=O -0.22%
C[C@@H]1ON(C)[C@H]2C[C@H]3c4[nH]c5cccc(-c6ccc7c(c6)OCO7)c5c4CCN3C[C@@H]12 0.38%
C#Cc1cc(N2CCN(C(=O)c3ccoc3)CC2)n2nc(-c3cccc(Cl)c3)cc2n1 -41%
COc1cccc2cc(S(=O)(=O)c3ccc(C)cc3)/c(=N/NS(=O)(=O)c3ccc(C)cc3)oc12 0.14%
